Results filed as inconclusive are left out. Active and inactive are the calls of the source. Unless noted, the call rests on the fitted dose curve; in most records, active means well fitted curve in the direction sought with a large enough effect in the repeat runs; inconclusive means weak or mixed curves; inactive means no such curve, though single readings can be large; an effect the other way counts as inactive or inconclusive.
Tests used:
[1] = qHTS assay for small molecules that induce genotoxicity in human embryonic kidney cells expressing luciferase-tagged ATAD5 (AID 651632); further: nearly all actives have a fitted effect of over 15% in size
Method in brief: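 HEK293T cells carrying a luciferase reporter tagged to ATAD5 were exposed to compound or DMSO vehicle for 16 hr at 37C, 5% CO2. Amplite was added, and after 30 min at room temperature luciferase activity was read as a marker of ATAD5 induction.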

[2] = qHTS assay for small molecules that induce genotoxicity in human embryonic kidney cells expressing luciferase-tagged ATAD5 - cell viability (AID 651634; calls by dose curve; further: nearly all actives have a fitted effect of over 25% in size; further: potency means the concentration at half of the fitted maximal effect)
Method in brief: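 HEK293T cells expressing luciferase-tagged ATAD5 were exposed to compound or DMSO for 15.5 hr at 37C, 5% CO2. Viability was then read as live-cell protease activity by CellTiter-Fluor fluorescence after 30 min at 37C.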

[3] = qHTS assay for small molecule disruptors of the mitochondrial membrane potential - cell viability (AID 720634; calls by dose curve; further: nearly all actives have a fitted effect of over 20% in size; further: potency means the concentration at half of the fitted maximal effect)
Method in brief: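 HepG2 cells seeded overnight at 37 C, then exposed to compound or DMSO for 1 hr at 37 C, 5% CO2. m-MPI dye added, then CellTiter-Glo for 30 min at room temperature; viability read as ATP luminescence.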

[4] = qHTS assay to test for compound auto fluorescence at 535 nm (green) in HepG2 cells (AID 720675); further: potency means the concentration at half of the fitted maximal effect
[5] = qHTS assay to test for compound auto fluorescence at 460 nm (blue) in HEK293 cells (AID 720678)
Method in brief: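 Triamterene serves as the blue fluorophore standard. Compound signal at 405/460 nm is read in HEK293 wells (2,000 cells, 10% dialyzed FBS) after overnight treatment at 37C.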

[6] = qHTS assay to test for compound auto fluorescence at 590 nm (red) in HEK293 cells (AID 720679)
Method in brief: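 We plated HEK293 cells in 10% dialyzed FBS medium, let them adhere for 4-5 hr, then added 23 nL compound. Overnight at 37C and 5% CO2 preceded fluorescence measurement at 540/590nm.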

[7] = qHTS assay to test for compound auto fluorescence at 535 nm (green) in HEK293 cells (AID 720680); further: potency means the concentration at half of the fitted maximal effect
[8] = qHTS assay to test for compound auto fluorescence at 460 nm (blue) in HEK293 cell free culture (AID 720681)
Method in brief: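 Compounds were added to cell-free DMEM with 10% FBS and fluorescence read directly. The blue channel used 405 nm excitation and 460 nm emission, with triamterene as the reference fluorophore.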

[9] = qHTS assay to test for compound auto fluorescence at 535 nm (green) in HEK293 cell free culture (AID 720682); further: potency means the concentration at half of the fitted maximal effect
Method in brief: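 DMEM + 10% FBS, cell-free; cpd or DMSO pinned in; Ex485/Em535 read; output as fluorescein-equivalent signal.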

[10] = qHTS assay to test for compound auto fluorescence at 590 nm (red) in HEK293 cell free culture (AID 720683)
Method in brief: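 Cell-free wells of DMEM with 10% FBS received compound, and intrinsic fluorescence was read at excitation/emission 540/590 nm. Values expressed as equivalence to Rose Bengal sodium.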

[11] = qHTS assay to test for compound auto fluorescence at 590 nm (red) in HepG2 cell free culture (AID 720684)
Method in brief: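 Compound was pinned into wells holding MEM with 10% FBS and no cells, and red fluorescence was read at Ex/Em 540/590 nm. Signal is expressed as auto fluorescence equivalency relative to Rose Bengal sodium.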

[12] = qHTS assay to test for compound auto fluorescence at 460 nm (blue) in HepG2 cell free culture (AID 720685)
Method in brief: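 Compound (23 nL) or DMSO pinned into cell-free MEM with 10% FBS; blue fluorescence read at 405/460 nm excitation/emission, expressed as auto-fluorescence equivalency to triamterene.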

[13] = qHTS assay to test for compound auto fluorescence at 535 nm (green) in HepG2 cell free culture (AID 720686); further: potency means the concentration at half of the fitted maximal effect
[14] = qHTS assay to test for compound auto fluorescence at 460 nm (blue) in HepG2 cells (AID 720687)
Method in brief: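 HepG2 cells in MEM with 10% FBS, attached overnight at 37 C, were exposed to compound or DMSO for 1 hr at 37 C, 5% CO2. Blue fluorescence was read at 405/460 nm, with triamterene as reference fluorophore.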

[15] = target: Glucocorticoid receptor (Homo sapiens) (UniProt P04150); test: qHTS assay to identify small molecule agonists of the glucocorticoid receptor (GR) signaling pathway (AID 720691; active means well fitted activation curve with a large enough effect in the signal ratio in the repeat runs, not every such curve was filed as active; the % refers to the signal ratio); conditions: GR-bla HeLa, beta-lactamase reporter ratio, 18 h; activation: at 62.4 µM (top of the series)
Sequence of Glucocorticoid receptor (Homo sapiens) (P04150 whole entry, looked up): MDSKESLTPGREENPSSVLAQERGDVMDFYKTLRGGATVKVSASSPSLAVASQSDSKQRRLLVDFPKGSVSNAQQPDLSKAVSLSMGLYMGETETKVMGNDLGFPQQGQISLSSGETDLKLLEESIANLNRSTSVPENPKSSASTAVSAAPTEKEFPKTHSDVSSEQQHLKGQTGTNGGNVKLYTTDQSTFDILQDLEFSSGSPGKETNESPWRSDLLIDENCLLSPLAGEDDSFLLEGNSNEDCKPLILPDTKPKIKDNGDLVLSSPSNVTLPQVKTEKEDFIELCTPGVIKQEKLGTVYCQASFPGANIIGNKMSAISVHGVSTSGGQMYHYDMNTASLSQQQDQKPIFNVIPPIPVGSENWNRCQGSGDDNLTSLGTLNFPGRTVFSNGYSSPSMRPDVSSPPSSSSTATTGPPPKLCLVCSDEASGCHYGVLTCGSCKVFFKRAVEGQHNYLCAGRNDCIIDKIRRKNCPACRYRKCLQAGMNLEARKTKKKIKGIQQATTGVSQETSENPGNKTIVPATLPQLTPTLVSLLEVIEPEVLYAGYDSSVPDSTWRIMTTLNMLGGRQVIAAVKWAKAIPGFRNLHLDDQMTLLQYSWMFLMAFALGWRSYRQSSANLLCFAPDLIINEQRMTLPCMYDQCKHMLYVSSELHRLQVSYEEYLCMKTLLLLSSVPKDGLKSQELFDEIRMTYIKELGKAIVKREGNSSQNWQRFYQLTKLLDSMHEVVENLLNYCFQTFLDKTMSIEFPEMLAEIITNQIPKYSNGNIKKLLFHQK
Method in brief: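 GR-bla HeLa cells (beta-lactamase reporter under glucocorticoid response element) were plated 4 h at 37 C/5% CO2, given compounds in DMSO, and incubated 18 h at 37 C. LiveBLAzer B/G FRET substrate was added for 2 h at room temperature, then fluorescence intensity read.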

[16] = qHTS assay to test for compound auto fluorescence at 590 nm (red) in HepG2 cells (AID 720674)
Method in brief: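 Fluorescence at 590 nm emission following 540 nm excitation was recorded from HepG2 wells one hour after compound transfer, with DMSO-only wells as vehicle and Rose Bengal sodium equivalency as the scale.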

[17] = qHTS assay for small molecule agonists of the p53 signaling pathway - cell viability (AID 651633; calls by dose curve;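 further: p53RE-bla HCT reporter cells with a stable beta-lactamase p53 reporter; nearly all actives have a fitted effect of over 30% in size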)
Method in brief: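 p53RE-bla cells were treated with compound for 16 hours at 37 C. Cytotoxicity was then measured as CellTiter-Glo luminescence after 30 min at room temperature.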

[18] = qHTS assay for small molecule disruptors of the mitochondrial membrane potential (AID 720635); further: potency means the concentration at half of the fitted maximal effect
Method in brief: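 HepG2 cells exposed to compound 1 hr at 37C, then Mito-MPS dye 30 min. Ratio read of aggregate (540/590 nm) versus monomer (490/535 nm) fluorescence.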

[19] = target: Glucocorticoid receptor (Homo sapiens) (UniProt P04150); test: qHTS assay to identify small molecule antagonists of the glucocorticoid receptor (GR) signaling pathway (AID 720692; active means well fitted inhibition curve with a large enough effect in the signal ratio in the repeat runs, not every such curve was filed as active; the % refers to the signal ratio)
Method in brief: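 GR-bla HeLa cells (beta-lactamase reporter under glucocorticoid response element) were pre-plated 4 h at 37 C, treated with compounds plus 5 nM dexamethasone (final) for 18 h, then read by LiveBLAzer B/G FRET fluorescence after 2 h.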

Measured: Potency
Tags describe the fitted curve by direction and shape or compound fluorescence and quenching.

O=C1NCCN1c1ncc([N+](=O)[O-])s1
not listed: [16] | [17] | [18] | [19]
inactive: all other assays above

CC(C)(C)c1ccc(CN2CCN(C(c3ccccc3)c3ccc(Cl)cc3)CC2)cc1 (stereo not given)
not listed: [2] | [17] | [18] | [19]
inactive: all other assays above

CO[C@@H]1[C@@H](O[C@@H]2O[C@H](C)[C@@H](O[C@H]3C[C@@](C)(O)[C@@H](OC(=O)CC(C)C)[C@H](C)O3)[C@H](N(C)C)[C@H]2O)[C@@H](CC=O)C[C@@H](C)C(=O)/C=C/C2OC2C[C@@H](C)OC(=O)C[C@H]1OC(C)=O (stereo not given in full)
not listed: [1] | [2] | [14] | [15] | [18] | [19]
inactive: all other assays above

CC(=O)[C@@]1(O)CC[C@H]2[C@@H]3C=C(Cl)C4=CC(=O)CC[C@]4(C)[C@H]3CC[C@@]21C
not listed: [5] | [15] | [17] | [18] | [19]
inactive: all other assays above

CC1CCCC1
inactive: [16] | [4] | [5] | [6] | [7] | [8] | [9] | [11] | [12] | [13]

CN1CCN(CCC=C2c3ccccc3Sc3ccc(S(=O)(=O)N(C)C)cc32)CC1
active: [2] 29.8 µM
not listed: [1] | [3] | [10] | [15] | [17] | [18] | [19]
inactive: all other assays above

CCc1ccc2c(c1)N(CC(C)CN(C)C)c1ccccc1S2 (stereo not given)
active: [2] 33.5 µM
not listed: [12] | [17] | [18] | [19]
inactive: all other assays above

CC1(C)S[C@@H]2[C@H](NC(=O)C3(N)CCCCC3)C(=O)N2[C@H]1C(=O)O
not listed: [1] | [14] | [17] | [18] | [19]
inactive: all other assays above

O=C(O)C1CCCN1 (stereo not given)
not listed: [1] | [6]
inactive: all other assays above

CC(=O)Nc1ccc(NC(=S)NC(=O)c2ccc(C(C)(C)C)cc2)cc1
active: [18] 2.11 µM
not listed: [1] | [11] | [17] | [19]
inactive: all other assays above

[O]=[Bi][O][Bi]=[O]
not listed: [1] | [19]
inactive: all other assays above

Cc1cccc(C)c1Nc1ncccc1C(=O)O
active: [18] 23.7 µM
not listed: [1] | [11]
inactive: all other assays above

COc1ccc(C[C@H](C)NC[C@@H](O)c2ccc(O)c(NC=O)c2)cc1
not listed: [1] | [2] | [14] | [17] | [18] | [19]
inactive: all other assays above

CCCCCCCC(=O)CC[C@@H]1[C@@H](C/C=C\CCCC(=O)OC(C)C)[C@@H](O)C[C@H]1O
active: [3] 26.6 µM | [18] 26.6 µM
not listed: [2] | [15] | [17] | [19]
inactive: all other assays above

CNC(C)[C@@H]1CC[C@@H](N)[C@@H](O[C@H]2[C@H](O)[C@@H](O[C@H]3OC[C@](C)(O)[C@H](NC)[C@H]3O)[C@H](N)C[C@@H]2N)O1 (stereo not given in full)
not listed: [1] | [2] | [3] | [15] | [17] | [18] | [19]
inactive: all other assays above

CO[C@H]1C[C@H](O[C@@H]2/C(C)=C/C[C@@H]3C[C@@H](C[C@]4(CC[C@H](C)[C@@H](C5CCCCC5)O4)O3)OC(=O)[C@@H]3C=C(C)/C(=N/O)[C@H]4OC/C(=C\C=C\[C@@H]2C)[C@]43O)O[C@@H](C)[C@@H]1O
not listed: [1] | [17] | [18]
inactive: all other assays above

CC(=O)Oc1cc(C)c(OC(C)=O)c2ccccc12
not listed: [7] | [17] | [18] | [19]
inactive: all other assays above

CC(=C\c1ccccc1)/C=C1/SC(=S)N(CC(=O)O)C1=O
active: [2] 21.1 µM
not listed: [1] | [15] | [18] | [19]
inactive: all other assays above

Nc1nc(=O)n([C@@H]2CS[C@H](CO)O2)cc1F
not listed: [1]
inactive: all other assays above

CCOC(=O)C1=C(COCCN)NC(C)=C(C(=O)OC)C1c1ccccc1Cl (stereo not given)
not listed: [11] | [15] | [17] | [18]
inactive: all other assays above

CCCCC(C)(O)C/C=C/[C@H]1[C@H](O)CC(=O)[C@@H]1CCCCCCC(=O)OC (stereo not given in full)
not listed: [1] | [6] | [18] | [19]
inactive: all other assays above

Cc1cc2nc3c(=O)[nH]c(=O)nc-3n(C[C@H](O)[C@H](O)[C@H](O)COP(=O)(O)OP(=O)(O)OC[C@H]3O[C@@H](n4cnc5c(N)ncnc54)[C@H](O)[C@@H]3O)c2cc1C
active: [4] 14.1 µM | [7] 22.4 µM [fluorescent] | [9] 15.8 µM [fluorescent] | [13] 12.6 µM [fluorescent]
not listed: [1] | [2] | [5] | [8] | [18] | [19]
inactive: all other assays above

CCC(=O)c1ccc2c(c1)N(CCCN1CCN(CCO)CC1)c1ccccc1S2
active: [2] 26.6 µM
not listed: [12] | [15] | [17] | [18] | [19]
inactive: all other assays above

COc1ccc(C[C@@H](C)NC[C@H](O)c2ccc(O)c(NC=O)c2)cc1
not listed: [1] | [2] | [17] | [18]
inactive: all other assays above

NC(=O)OC[C@@H]1[C@H](NC(=O)/C(=N\OCC(=O)O)c2csc(N)n2)C(=O)N1S(=O)(=O)O
not listed: [1] | [10]
inactive: all other assays above

C=Cc1c(C)c2cc3nc(cc4[nH]c(cc5nc(cc1[nH]2)C(C)=C5CCC(=O)OC)c(CCC(=O)O)c4C)[C@@]1(C)C3=CC=C(C(=O)OC)[C@H]1C(=O)OC
active: [18] 1.88 µM
not listed: [2] | [17] | [19]
inactive: all other assays above

CCCCCCCCCCCCCCCCCC[N+](C)(C)CCC[Si](OC)(OC)OC
not listed: [11] | [17] | [18]
inactive: all other assays above

CN1CCN(CCCN2c3ccccc3Sc3ccccc32)CC1
not listed: [6] | [17] | [18]
inactive: all other assays above

CC(C)[C@@H](C)/C=C/[C@@H](C)[C@H]1CC[C@H]2/C(=C/C=C3\C[C@@H](O)CC[C@@H]3C)CCC[C@]12C
not listed: [2] | [15] | [17] | [18] | [19]
inactive: all other assays above
